Assay results from PubChem BioAssay AID1159580 (chemical genetic matrix, 2015).
Among all 5,500 compounds or so, about 2,000 (36%) were called active. Another 18% or so got no clear call; they are omitted. No stated cut-off is given here; in the data, active means normalized growth mostly below about 0.91 (no sharp cut-off); inconclusive means no clear call, values can overlap the other calls; inactive means mostly above about 0.92. The list shows a part of the results.

Test: chemical genetic growth profiling, strain panel (AID 1159580);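 further: tested at 20 µM; growth read once vehicle control cultures reached saturation at 30 °C; 1 = growth at the plate median or of vehicle wells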
Details: growth OD

Measured: normalized growth

CCNc1nc(Cl)nc(NC(C)C)n1
inactive: S. cerevisiae deletion strains, locus YJR075W, strain HOC1, stronger effect = lower value 1.02 | S. cerevisiae deletion strains, locus YKL009W, strain mrt4, stronger effect = lower value 1.03 | S. cerevisiae deletion strains, locus YKL068W, stronger effect = lower value 1.02 | S. cerevisiae deletion strains, locus YKL085W, strain MDH1 (second series), stronger effect = lower value 1.02 | S. cerevisiae deletion strains, locus YKL085W, strain MDH1, stronger effect = lower value 1.02 | S. cerevisiae deletion strains, locus YKL160W, strain elf1, stronger effect = lower value 1 | S. cerevisiae deletion strains, locus YKL190W, strain CNB1, stronger effect = lower value 1.03 | S. cerevisiae deletion strains, locus YKR001C, strain vps1, stronger effect = lower value 1.03 | S. cerevisiae deletion strains, locus YKR026C, strain gcn3, stronger effect = lower value 0.991 | S. cerevisiae deletion strains, locus YKR091W, strain srl3, stronger effect = lower value 1.01 | S. cerevisiae deletion strains, locus YLL001W, strain dnm1, stronger effect = lower value 0.998 | S. cerevisiae deletion strains, locus YLL026W, stronger effect = lower value 1 | S. cerevisiae deletion strains, locus YLL041C, strain sdh2, stronger effect = lower value 1 | S. cerevisiae deletion strains, locus YLR027C, strain aat2, stronger effect = lower value 0.996 | S. cerevisiae deletion strains, locus YLR039C, strain RIC1, stronger effect = lower value 1.02 | S. cerevisiae deletion strains, locus YLR058C, strain SHM2, stronger effect = lower value 1.02 | S. cerevisiae deletion strains, locus YLR102C, strain apc9, stronger effect = lower value 1.02 | S. cerevisiae deletion strains, locus YLR113W, strain HOG1, stronger effect = lower value 0.993 | S. cerevisiae deletion strains, locus YLR221C, strain rsa3, stronger effect = lower value 1.01 | S. cerevisiae deletion strains, locus YLR258W, strain gsy2, stronger effect = lower value 1.01 | S. cerevisiae deletion strains, locus YLR262C, strain YPT6 (second series), stronger effect = lower value 1.01 | S. cerevisiae deletion strains, locus YLR262C, strain YPT6, stronger effect = lower value 1.04 | S. cerevisiae deletion strains, locus YLR268W, strain sec22, stronger effect = lower value 1.01 | S. cerevisiae deletion strains, locus YLR320W, strain mms22, stronger effect = lower value 1.01 | S. cerevisiae deletion strains, locus YLR330W, strain CHS5, stronger effect = lower value 1.02 | S. cerevisiae deletion strains, locus YLR342W, strain FKS1 (second series), stronger effect = lower value 1.01 | S. cerevisiae deletion strains, locus YLR342W, strain FKS1, stronger effect = lower value 1 | S. cerevisiae deletion strains, locus YLR357W, strain rsc2, stronger effect = lower value 0.991 | S. cerevisiae deletion strains, locus YLR370C, strain arc18, stronger effect = lower value 0.984 | S. cerevisiae deletion strains, locus YLR371W, strain rom2, stronger effect = lower value 1.02 | S. cerevisiae deletion strains, locus YLR384C, strain iki3, stronger effect = lower value 1.01 | S. cerevisiae deletion strains, locus YLR418C, strain cdc73, stronger effect = lower value 1.04 | S. cerevisiae deletion strains, locus YML016C, strain PPZ1, stronger effect = lower value 1.01 | S. cerevisiae deletion strains, locus YML032C, strain rad52, stronger effect = lower value 1.03 | S. cerevisiae deletion strains, locus YML120C, strain ndi1, stronger effect = lower value 1.02 | S. cerevisiae deletion strains, locus YML124C, strain tub3, stronger effect = lower value 1.02 | S. cerevisiae deletion strains, locus YMR058W, strain fet3, stronger effect = lower value 1.01 | S. cerevisiae deletion strains, locus YMR078C, strain ctf18, stronger effect = lower value 1.01 | S. cerevisiae deletion strains, locus YMR125W, strain sto1, stronger effect = lower value 0.977 | S. cerevisiae deletion strains, locus YMR129W, stronger effect = lower value 1 | S. cerevisiae deletion strains, locus YMR205C, strain PFK2, stronger effect = lower value 1.01 | S. cerevisiae deletion strains, locus YMR223W, strain ubp8, stronger effect = lower value 1.02 | S. cerevisiae deletion strains, locus YMR231W, strain pep5, stronger effect = lower value 0.996 | S. cerevisiae deletion strains, locus YMR263W, strain SAP30, stronger effect = lower value 1.03 | S. cerevisiae deletion strains, locus YMR307W, strain GAS1, stronger effect = lower value 1.09 | S. cerevisiae deletion strains, locus YNL067W, strain RPL9B, stronger effect = lower value 1.02 | S. cerevisiae deletion strains, locus YNL071W, strain lat1, stronger effect = lower value 1.01 | S. cerevisiae deletion strains, locus YNL128W, strain TEP1, stronger effect = lower value 1.02 | S. cerevisiae deletion strains, locus YNL153C, strain GIM3, stronger effect = lower value 1.01 | S. cerevisiae deletion strains, locus YNL183C, strain NPR1, stronger effect = lower value 0.97 | S. cerevisiae deletion strains, locus YNL209W, strain ssb2, stronger effect = lower value 1.01 | S. cerevisiae deletion strains, locus YNL233W, strain BNI4, stronger effect = lower value 0.98 | S. cerevisiae deletion strains, locus YNL248C, strain rpa49, stronger effect = lower value 0.994 | S. cerevisiae deletion strains, locus YNL250W, strain rad50, stronger effect = lower value 1.01 | S. cerevisiae deletion strains, locus YNL271C, strain bni1, stronger effect = lower value 1.02 | S. cerevisiae deletion strains, locus YNL298W, strain CLA4, stronger effect = lower value 1.02 | S. cerevisiae deletion strains, locus YNL307C, strain MCK1, stronger effect = lower value 1.02 | S. cerevisiae deletion strains, locus YNL322C, strain KRE1 (second series), stronger effect = lower value 1 | S. cerevisiae deletion strains, locus YNL322C, strain KRE1, stronger effect = lower value 1.02 | S. cerevisiae deletion strains, locus YNR049C, strain mso1, stronger effect = lower value 1 | S. cerevisiae deletion strains, locus YNR052C, strain pop2, stronger effect = lower value 1.04 | S. cerevisiae deletion strains, locus YOL006C, strain TOP1, stronger effect = lower value 1.04 | S. cerevisiae deletion strains, locus YOL012C, strain htz1 1.05 | S. cerevisiae deletion strains, locus YOL147C, strain pex11, stronger effect = lower value 1.01 | S. cerevisiae deletion strains, locus YOR001W, strain rrp6, stronger effect = lower value 0.998 | S. cerevisiae deletion strains, locus YOR061W, strain CKA2, stronger effect = lower value 1.02 | S. cerevisiae deletion strains, locus YOR069W, strain VPS5, stronger effect = lower value 1.01 | S. cerevisiae deletion strains, locus YOR070C, strain gyp1, stronger effect = lower value 1.01 | S. cerevisiae deletion strains, locus YOR080W, strain dia2, stronger effect = lower value 0.995 | S. cerevisiae deletion strains, locus YOR083W, strain WHI5, stronger effect = lower value 1 | S. cerevisiae deletion strains, locus YOR106W, strain vam3, stronger effect = lower value 1.04 | S. cerevisiae deletion strains, locus YOR136W, strain idh2, stronger effect = lower value 1.02 | S. cerevisiae deletion strains, locus YOR144C, strain elg1, stronger effect = lower value 1.02 | S. cerevisiae deletion strains, locus YOR184W, strain ser1, stronger effect = lower value 1.03 | S. cerevisiae deletion strains, locus YOR231W, strain MKK1, stronger effect = lower value 0.997 | S. cerevisiae deletion strains, locus YOR265W, strain rbl2, stronger effect = lower value 1 | S. cerevisiae deletion strains, locus YOR270C, strain vph1, stronger effect = lower value 0.975 | S. cerevisiae deletion strains, locus YOR290C, strain snf2, stronger effect = lower value 1.01 | S. cerevisiae deletion strains, locus YOR316C, strain cot1, stronger effect = lower value 1.03 | S. cerevisiae deletion strains, locus YPL051W, strain arl3, stronger effect = lower value 0.98 | S. cerevisiae deletion strains, locus YPL055C, strain LGE1, stronger effect = lower value 1.03 | S. cerevisiae deletion strains, locus YPL078C, strain atp4, stronger effect = lower value 0.977 | S. cerevisiae deletion strains, locus YPL106C, strain sse1, stronger effect = lower value 1.03 | S. cerevisiae deletion strains, locus YPL240C, strain hsp82, stronger effect = lower value 1.01 | S. cerevisiae deletion strains, locus YPL241C, strain CIN2, stronger effect = lower value 1.03 | S. cerevisiae deletion strains, locus YPL256C, strain CLN2, stronger effect = lower value 0.996 | S. cerevisiae deletion strains, locus YPR119W, strain clb2, stronger effect = lower value 1.01 | S. cerevisiae deletion strains, locus YPR141C, strain kar3, stronger effect = lower value 1.03 | S. cerevisiae deletion strains, locus YPR163C, strain tif3, stronger effect = lower value 1.03 | S. cerevisiae deletion strains, locus YPR167C, strain met16, stronger effect = lower value 1.02 | S. cerevisiae deletion strains, strain wtn01, stronger effect = lower value 1.02 | S. cerevisiae strains, strain wild type, stronger effect = lower value 1.02
